# Laboratory results taken from PubChem BioAssay.
# Activity calls are given as the source filed them. Unless noted, no rule for the calls is given here.
# Key:
# [1] = HepG2 liver cancer cell viability effects, profiling panel, resazurin fluorescence, 24 h, PK04 Diversity Set (AID 1172); details: higher = more signal
# [2] = basal S. cerevisiae growth modulation, no modifier, primary screen, OD600, strain BY4716, 24 h, basal condition (AID 1173); details: OD600, 24 h, higher = more signal, called active from +8 up or from −8 down
# [3] = MM1S myeloma cell viability, profiling panel, resazurin fluorescence, basal, 24 h, PK04 Diversity Set (AID 1174); details: higher = more signal, called active from +8 up or from −8 down;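 also: MM1S multiple myeloma cell line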
# [4] = target: Dihydroorotate dehydrogenase (quinone), mitochondrial (Plasmodium falciparum (isolate 3D7)) (UniProt Q08210); assay: PfDHODH enzyme inhibitors, primary screen, biochemical, C-terminal His tag, absorbance 600 nm (AID 1175); details: DCIP absorbance 600 nm, higher = more signal, called active from +8 up or from −8 down;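 also: recombinant parasite enzyme with a five histidine tag at its C terminus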
# [5] = P. aeruginosa biofilm formation inhibitors, primary screen, strain PAO1, LB-PBS medium, absorbance 600 nm (AID 1176); details: P. aeruginosa PAO1 growth/biofilm, A600, 12 h; higher = more signal
# [6] = S. cerevisiae RM11-1a growth modifiers, primary screen, strain RM11-1a, OD600, basal, 24 h (AID 1177); details: OD600, 24 h, higher = more signal, called active from +8 up or from −8 down;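 also: cultures grown under basal conditions with no added stressor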
# [7] = E. coli acrAB mutant growth effects, primary screen, E. coli filamentation inducers, strain DRC39, OD650, 24 h (AID 1178); details: higher = more signal, called active from +8 up or from −8 down;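 also: growth measured as culture turbidity by optical density at 650 nm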
# [8] = E. coli acrAB mutant growth effects, primary screen, E. coli filamentation inducers, strain DRC39, OD650, 48 h (AID 1179);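 also: screen aims at cell division blockers that make cells filament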; details: E. coli DRC39 delta-acrAB growth, higher = more signal, called active from +8 up or from −8 down
# [9] = RPMI8226 myeloma cell viability, profiling panel, resazurin fluorescence, basal, 24 h, PK04 Diversity Set (AID 1180); details: higher = more signal;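 also: RPMI8826 multiple myeloma cell line at 5000 cells per well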
# [10] = target: E3 ubiquitin-protein ligase XIAP (Homo sapiens) (UniProt P98170); assay: XIAP binders, primary screen, biophysical, small-molecule microarray, fluorescence 635 nm (AID 1181); details: small-molecule microarray binding, higher = more signal;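 also: score merges 667 nm emission and signal to noise over triplicate slides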
# [11] = test system: XIP peptide (Xip251-270) binding; assay: small-molecule binders of XIP peptide, primary screen, biochemical, small-molecule microarray, fluorescence 635/667 nm, 0.1 µg/mL protein (AID 1182); details: fluorescent protein binding, 635 nm, higher = more signal, called active from +8 up or from −8 down
# XIP peptide (Xip251-270) = assay: small-molecule binders of XIP peptide, primary screen, biochemical, small-molecule microarray, fluorescence 635/667 nm, 0.5 µg/mL protein (AID 1183); details: small-molecule microarray binding, fluorescence 635 nm; higher = more signal
# [12] = Plasmodium falciparum growth inhibition, primary screen, strain 3D7, DAPI fluorescence, 100 nL (AID 1184);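 also: parasites grown inside human red blood cells in medium with human serum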; details: P. falciparum 3D7 growth, 3 d, higher = more signal
# [13] = target: Homeobox protein Hox-A13 (Mus musculus) (UniProt Q62424); assay: inhibitors of HoxA13-DNA binding, primary screen, biochemical, fluorescence polarization, labeled oligonucleotide (AID 1185); details: 15 min, higher = more signal, called active from +8 up or from −8 down
# [14] = inhibitors of hydroxyurea-induced Chk1 phosphorylation, primary screen, imaging, HeLa, phospho-Chk1 antibody, percent positive cells (AID 1186); details: hydroxyurea-induced phospho-Chk1 immunofluorescence imaging, higher = more signal
# [15] = inhibitors of hydroxyurea-induced Chk1 phosphorylation, primary screen, imaging, HeLa, phospho-Chk1 nuclear intensity (AID 1187); details: hydroxyurea-induced phospho-Chk1 immunofluorescence imaging, higher = more signal
# Chain of E3 ubiquitin-protein ligase XIAP (Homo sapiens) (P98170 whole entry, looked up): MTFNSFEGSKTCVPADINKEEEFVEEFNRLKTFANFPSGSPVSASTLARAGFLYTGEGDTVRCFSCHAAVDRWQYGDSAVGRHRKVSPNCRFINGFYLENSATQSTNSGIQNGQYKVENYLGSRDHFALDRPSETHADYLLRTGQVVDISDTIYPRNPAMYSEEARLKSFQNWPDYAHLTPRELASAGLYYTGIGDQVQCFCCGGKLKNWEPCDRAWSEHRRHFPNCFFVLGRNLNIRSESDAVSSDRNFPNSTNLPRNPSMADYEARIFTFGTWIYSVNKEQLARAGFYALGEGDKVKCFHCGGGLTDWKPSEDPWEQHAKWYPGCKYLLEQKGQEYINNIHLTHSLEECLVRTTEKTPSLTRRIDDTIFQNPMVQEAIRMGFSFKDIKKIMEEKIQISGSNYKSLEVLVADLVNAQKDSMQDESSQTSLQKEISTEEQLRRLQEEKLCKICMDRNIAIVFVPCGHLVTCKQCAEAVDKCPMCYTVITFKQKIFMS
# Chain of Homeobox protein Hox-A13 (Mus musculus) (Q62424 whole entry, looked up): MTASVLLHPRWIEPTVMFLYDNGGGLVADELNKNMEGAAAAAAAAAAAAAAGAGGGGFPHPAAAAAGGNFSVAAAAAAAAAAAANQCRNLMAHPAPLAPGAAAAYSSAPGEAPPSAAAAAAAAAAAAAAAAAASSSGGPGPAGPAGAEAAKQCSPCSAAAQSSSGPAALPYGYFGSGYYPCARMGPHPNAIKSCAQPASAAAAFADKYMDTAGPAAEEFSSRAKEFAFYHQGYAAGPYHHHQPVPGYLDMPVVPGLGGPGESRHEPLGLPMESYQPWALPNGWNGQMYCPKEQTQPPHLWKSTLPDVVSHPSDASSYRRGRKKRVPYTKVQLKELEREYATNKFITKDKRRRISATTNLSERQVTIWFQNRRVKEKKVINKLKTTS
# Chain of Dihydroorotate dehydrogenase (quinone), mitochondrial (Plasmodium falciparum (isolate 3D7)) (Q08210 whole entry, looked up): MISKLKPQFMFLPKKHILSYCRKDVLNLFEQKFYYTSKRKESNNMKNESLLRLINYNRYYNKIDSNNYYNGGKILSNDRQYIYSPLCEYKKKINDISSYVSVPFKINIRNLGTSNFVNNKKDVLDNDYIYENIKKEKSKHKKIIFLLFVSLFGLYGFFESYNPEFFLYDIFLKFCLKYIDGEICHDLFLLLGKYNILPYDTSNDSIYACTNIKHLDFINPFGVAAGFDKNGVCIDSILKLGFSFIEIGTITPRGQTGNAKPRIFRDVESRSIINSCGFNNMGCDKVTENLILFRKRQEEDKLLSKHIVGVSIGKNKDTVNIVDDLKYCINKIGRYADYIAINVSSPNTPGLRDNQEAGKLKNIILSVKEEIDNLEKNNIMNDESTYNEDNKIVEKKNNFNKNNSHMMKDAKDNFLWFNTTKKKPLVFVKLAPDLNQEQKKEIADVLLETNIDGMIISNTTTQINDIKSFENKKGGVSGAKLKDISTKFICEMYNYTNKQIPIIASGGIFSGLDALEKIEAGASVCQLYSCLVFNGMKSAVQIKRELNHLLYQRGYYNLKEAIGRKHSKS
SMILES,z-score [1],z-score [2],z-score [3],composite z-score [4],z-score [5],z-score [6],z-score [7],z-score [8],z-score [9],composite z-score [10],composite z-score [11],composite z-score (XIP peptide (Xip251-270)),z-score [12],z-score [13],z-score [14],z-score [15]
C=CCN1C(=O)[C@]2(COC(c3ccc(OCCCO)cc3)=N2)Cc2ccccc21,0.653,-1.8 (inactive),-0.99 (inactive),-1.5 (inactive),0.286 (inactive),-0.675 (inactive),0.695 (inactive),1.54 (inactive),-0.126,0.0933,2.53 (inactive),0.797,-2.19,-4.31 (inactive),-0.455 (inactive),-0.398 (inactive)
C=CCOC(=O)[C@H]1[C@@H]2C(=O)O[C@@H](c3ccccc3)[C@@H](c3ccccc3)N2[C@@H](c2ccc(OCCOC(=O)[C@@H]3C[C@@H]4C(=O)NCC(=O)N4[C@@H]3c3ccc(O)cc3)cc2)[C@]12C(=O)Nc1ccc(I)cc12,-0.247,0.528 (inactive),-0.897 (inactive),0.31 (inactive),2.27 (inactive),0.305 (inactive),-0.641 (inactive),-0.51 (inactive),-0.433,-0.0066,0.2 (inactive),0.825,-1.11,0.274 (inactive),0.147 (inactive),0.192 (inactive)
CCOC(=O)C1=CC[C@@H](c2ccccc2)N(S(=O)(=O)c2ccc(C)cc2)[C@H]1c1ccc(C#N)cc1,0.162,1.5 (inactive),-0.116 (inactive),-0.0753 (inactive),0.381 (inactive),-0.299 (inactive),-0.604 (inactive),-0.288 (inactive),-1.4,0.0123,0.432 (inactive),0.728,-1.95,0.426 (inactive),0.972 (inactive),0.136 (inactive)
COc1ccc([Si](C)(C)[C@H]2[C@H](CC(=O)N3CCC[C@H]3CO)O[C@@]3(C(=O)N(c4ccccc4)c4ccccc43)[C@@H]2C)cc1,1.75,-2.26 (inactive),1.55 (inactive),0.0873 (inactive),0.826 (inactive),-1.81 (inactive),1.21 (inactive),1.49 (inactive),0.843,-0.167,0.511 (inactive),0.531,-0.887,-3.87 (inactive),-1.18 (inactive),-0.219 (inactive)
C[n+]1ccc2ccc(O)cc2c1,0.0027,-1.06 (inactive),0.242 (inactive),-0.843 (inactive),-0.131 (inactive),0.582 (inactive),0.0452 (inactive),-0.0896 (inactive),-0.654,0.473,1.35 (inactive),0.612,-0.901,-8.11 (active),0.124 (inactive),0.282 (inactive)
O=C1OCC=C[C@H]2OC34C=CCN(CCN5CCOCC5)C(=O)[C@H]3N(CCCCCCO)C(=O)[C@@H]4[C@@H]12 (some centres not stated),-0.151,-0.0603 (inactive),0.501 (inactive),-1.97 (inactive),-0.677 (inactive),-0.762 (inactive),-0.193 (inactive),0.0937 (inactive),0.406,0.232,0.304 (inactive),-0.291,-0.448,-7.09 (inactive),-1.52 (inactive),-1.21 (inactive)
COc1ccc(C(O)C2C=CC3C(=O)N(c4ccccc4)C(=O)C3N2Nc2ccccc2)c2ccccc12 (configuration not stated),-1.41,-5.12 (inactive),-1.42 (inactive),0.896 (inactive),1.48 (inactive),0.163 (inactive),-1.05 (inactive),-0.0025 (inactive),-1.95,-0.0049,2.31 (inactive),0.573,-0.182,-1.28 (inactive),-0.0153 (inactive),-0.861 (inactive)
CCOC(=O)C[C@H]1[C@H](OC(=O)c2ccccc2-c2ccccc2)[C@@H](NC(=O)c2ccc(-c3ccccc3)cc2)c2cc(OCCCO)ccc2N1C(=O)c1ccccc1,-0.607,0.579 (inactive),0.633 (inactive),1.03 (inactive),-0.341 (inactive),1.61 (inactive),1.39 (inactive),0.53 (inactive),0.608,-0.121,0.788 (inactive),0.79,-1.43,-1.95 (inactive),-0.189 (inactive),0.151 (inactive)
C=CCC(OC(C)=O)[C@@H]1[C@@H](N(Cc2cc3ccccc3o2)C(=O)c2cccc3ccccc23)c2cc(OCCCO)ccc2N1C(=O)Cc1ccc2ccccc2c1 (some centres not stated),-0.902,0.272 (inactive),-0.411 (inactive),0.449 (inactive),-0.735 (inactive),0.481 (inactive),-0.741 (inactive),-0.973 (inactive),-0.276,-0.0703,-0.0088 (inactive),-0.102,-1.73,-1.02 (inactive),-0.394 (inactive),0.15 (inactive)
C=C(C)[C@@H]1CC=C(C(O)C2C=CC3C(=O)N(Cc4ccccc4)C(=O)C3N2n2cnnc2)CC1 (some centres not stated),-0.429,0.349 (inactive),-0.893 (inactive),-0.295 (inactive),0.878 (inactive),-0.616 (inactive),0.518 (inactive),-0.66 (inactive),-0.334,1.74,-0.137 (inactive),0.3,-1.03,-1.35 (inactive),-0.0789 (inactive),0.265 (inactive)
O=C1O[C@@H](c2ccccc2)[C@@H](c2ccccc2)N2[C@@H](c3ccc(O)cc3)[C@]3(C(=O)Nc4ccccc43)[C@@H](C(=O)N3CCCCCCC3)[C@H]12,0.305,0.189 (inactive),-1.05 (inactive),0.0791 (inactive),1.34 (inactive),1.19 (inactive),0.36 (inactive),-1.16 (inactive),-1.01,0.613,3.19 (inactive),0.862,-1.54,3.1 (inactive),0.242 (inactive),0.883 (inactive)
CS(=O)(=O)CCOC(=O)C1=CC(c2ccc(CO)cc2)=CC(c2cccs2)N(Cc2cccc(OC(F)(F)F)c2)C=C1C(=O)OCCS(C)(=O)=O (configuration not stated),-0.534,-4.14 (inactive),-2.98 (inactive),-1.08 (inactive),0.907 (inactive),0.267 (inactive),-2.93 (inactive),-3.3 (inactive),-1.32,-0.22,0.276 (inactive),0.514,-2.5,-4.18 (inactive),0.552 (inactive),0.377 (inactive)
COC(=O)[C@@]1(Cc2ccc(F)cc2)[C@H]2c3cc(C(=O)N(C)C)n(CCCNc4ccc(C(F)(F)F)cc4Cl)c3C[C@H]2CN1C(=O)c1ccccc1,-0.591,1.28 (inactive),-1.98 (inactive),-0.0269 (inactive),0.439 (inactive),0.482 (inactive),-0.0949 (inactive),0.29 (inactive),-3.88,0.143,0.915 (inactive),0.557,-1.39,-0.925 (inactive),0.456 (inactive),-0.225 (inactive)
CC1CC/C=C\[C@H]2OC34C=CCN(CCN5CCOCC5)C(=O)[C@H]3N(CCCCCO)C(=O)[C@@H]4C2C(=O)O1 (some centres not stated),-0.693,-0.501 (inactive),0.183 (inactive),1.07 (inactive),-0.456 (inactive),0.0357 (inactive),0.408 (inactive),0.45 (inactive),-0.977,0.33,-0.173 (inactive),-1.32,-0.143,-5.32 (inactive),-0.0913 (inactive),-0.364 (inactive)
CN1C(=O)C2C=CC(C(O)c3ccccc3)N(NC(=O)OC(C)(C)C)C2C1=O (configuration not stated),-1.24,1.34 (inactive),-0.749 (inactive),0.802 (inactive),0.31 (inactive),1.18 (inactive),-0.68 (inactive),-0.454 (inactive),-0.0265,0.0338,0.4 (inactive),0.886,-0.305,-0.867 (inactive),0.253 (inactive),-0.0164 (inactive)
O=C1O[C@H](c2ccccc2)[C@H](c2ccccc2)N2[C@H]1[C@@H](C(=O)Nc1nc3ccccc3s1)[C@]1(C(=O)Nc3ccc(C#CC4=CCCCC4)cc31)[C@H]2c1ccc(OCCO)cc1,0.281,1.63 (inactive),-0.543 (inactive),-3.03 (inactive),3.01 (inactive),1.46 (inactive),-0.154 (inactive),-0.686 (inactive),-0.496,-0.24,-0.172 (inactive),0.656,-0.985,-11.7 (active),0.0032 (inactive),-0.515 (inactive)
CCCCCN1CC=CC23O[C@@H]4C=CCCOC(=O)C4[C@H]2C(=O)N(CCCO)[C@@H]3C1=O (some centres not stated),0.457,-0.613 (inactive),0.435 (inactive),-1.36 (inactive),-0.289 (inactive),-0.126 (inactive),-0.761 (inactive),-0.251 (inactive),-0.0665,-0.162,0.0154 (inactive),0.466,-1.54,-3.33 (inactive),-0.299 (inactive),-0.688 (inactive)
